GPT2 inh: Primary qHTS assay for inhibitors of Glutamate pyruvate transaminase 2 (GPT2); Recombinant GPT2, coupled pyruvate oxidase/HRP Amplex Red fluorescence; 100,000 tested, 0.25% active; Potency, µM (doses to about 57.7 µM), inactives show top-dose activity change, negative = inhibition, most hits filed as inhibitors; AID 1671188, 2021; note: % is set by controls: 0 for no effect and ±100 for the full control effect; nearly all actives have a fitted effect of over 60% in size
Target sequence (Q8TD30 whole entry, looked up): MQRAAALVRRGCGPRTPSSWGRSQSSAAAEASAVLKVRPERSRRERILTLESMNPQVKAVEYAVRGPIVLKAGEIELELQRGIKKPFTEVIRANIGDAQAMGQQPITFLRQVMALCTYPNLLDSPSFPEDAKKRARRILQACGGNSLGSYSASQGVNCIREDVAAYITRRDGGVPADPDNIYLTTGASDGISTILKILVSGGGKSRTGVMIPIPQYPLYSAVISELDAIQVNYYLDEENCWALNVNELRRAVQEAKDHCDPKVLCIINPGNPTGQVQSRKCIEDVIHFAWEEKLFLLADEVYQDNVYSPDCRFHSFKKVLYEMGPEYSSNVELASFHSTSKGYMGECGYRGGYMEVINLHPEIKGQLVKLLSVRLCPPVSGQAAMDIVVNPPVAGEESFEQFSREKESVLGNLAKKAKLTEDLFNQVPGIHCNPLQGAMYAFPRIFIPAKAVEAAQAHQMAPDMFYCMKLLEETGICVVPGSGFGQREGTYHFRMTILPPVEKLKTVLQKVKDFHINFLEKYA
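GPT2 10ng/uL, a-KG 250uM, L-Ala 2mM, HEPES pH7.5 + 0.0001% Tween; 30 min RT. Then Amplex mix (PO/HRP/ThPP), 30 min RT dark, fluorescence. AOA 50uM used as positive control.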
3T3 cytotox: Cytotoxic Profiling in NIH 3T3 Cell Line of Diverse Libraries Using Quantitative High-Throughput Screening | NIH 3T3 viability, CellTiter-Glo ATP luminescence, 48-72 h | Potency, µM (doses to about 96.7 µM), without a hit: top-dose activity change, negative = cytotoxicity, actives largely listed as inhibitors | 94,000 tested, 4.3% active; note: % is set by controls: 0 for no effect and ±100 for the full control effect; nearly all actives have a fitted effect of over 55% in size
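Luminescent ATP readout (CellTiter-Glo, 10 min RT) after 48 or 72 hr compound exposure of NIH 3T3 cells seeded at 400 cells/well in 1536-well format; quantitative HTS.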
Luciferase inh: Firefly luciferase inhibition profiling of diverse chemical library using quantitative high-throughput screening. Luciferin 4-monooxygenase (Photinus pyralis), P08659. purified P. pyralis luciferase, luminescence, biochemical. Potency, µM (titrated, usually from 115 µM), hits mostly inhibitors. 76,000 tested, 2.5% active. AID 1347043, 2019; note: % is set by controls: 0 for no effect and ±100 for the full control effect; nearly all actives have a fitted effect of over 65% in size
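Luminescence read by CCD imaging after purified firefly luciferase (10nM final) was added to substrate buffer holding 10uM D-luciferin and 10uM ATP, pH 7.5, pre-dosed with compound.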
NPR1 antag: Natriuretic polypeptide receptor (hNpr1) antagonism - Primary qHTS | HEK293 hNpr1 GloSensor cGMP, ANP-stimulated luminescence | AID 1347048, 2019 | 76,000 tested, 1.6% active | Atrial natriuretic peptide receptor 1 (Homo sapiens), P16066 | Potency, µM (doses to about 46.3 µM), for inactives: at the top dose activity change, negative = inhibition, most hits filed as inhibitors; calls by dose curve; note: % is set by controls: 0 for no effect and ±100 for the full control effect; nearly all actives have a fitted effect of over 60% in size
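HEK293 cells stably expressing human Npr1 and cGMP GloSensor pGS-40F, loaded 2 h with 2% GloSensor reagent, given compound 30 min at room temperature. Luminescence read before and 20 min after 0.1 nM hNppA.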
HEK293 tox: Cytotoxic Profiling in HEK 293 Cell Line of Diverse Libraries Using Quantitative High-Throughput Screening; HEK 293 viability, ATP luminescence (CellTiter-Glo), 48-72 h; Potency, µM (doses to about 115 µM), without a hit: top-dose activity change, negative = cytotoxicity, most hits filed as inhibitors; 94,000 tested, 6.6% active; note: % is set by controls: 0 for no effect and ±100 for the full control effect; nearly all actives have a fitted effect of over 60% in size
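Pintool-delivered compounds were incubated with HEK 293 cells (250 cells/well) at 37 degree Celsius for 48 or 72 hr. ATP-dependent luminescence (CellTiter-Glo) then reported remaining viable cells.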
Npr1 antag conf: Natriuretic polypeptide receptor (hNpr1) antagonism - Confirmation. shares compounds with NPR1 antag. HEK293 hNpr1 cGMP GloSensor luminescence, ANP-stimulated. Potency, µM (doses to about 57.6 µM), for inactives: at the top dose activity change, negative = inhibition, hits mostly inhibitors. 1,400 tested, 76% active. AID 1347044, 2019; calls by dose curve; note: nearly all actives have a fitted effect of over 70% in size
Npr2 selectivity: Natriuretic polypeptide receptor (hNpr2) antagonism - Subtype selectivity assay | Potency, µM (top dose mostly 57.6 µM), inactives show at the top dose activity change, negative = inhibition, usual class: inhibitors | shares compounds with NPR1 antag | 1,400 tested, 67% active | HEK293 hNpr2 GloSensor cGMP luminescence, CNP-stimulated; calls by dose curve; note: nearly all actives have a fitted effect of over 70% in size
FLuc counter: Natriuretic polypeptide receptor (hNpr1) antagonism - Confirmation firefly luciferase (FLuc) inhibition counterscreen. purified FLuc enzyme, luminescence, Km substrate. Potency, µM (series often up to 57.6 µM), for the others: at the highest dose activity change, negative = inhibition, hits mostly inhibitors. 1,400 tested, 0.7% active. shares compounds with NPR1 antag. AID 1347047, 2019; note: 0% is about no effect
GloSensor ctrl: Natriuretic polypeptide receptor (hNpr1) antagonism - Counterscreen GloSensor control cell line | HEK293 GloSensor cGMP, SNP-stimulated, luminescence | Potency, µM (top dose mostly 57.6 µM), for the others: at the top dose activity change, negative = inhibition, hits mostly inhibitors | 1,400 tested, 69% active | shares compounds with NPR1 antag | AID 1347051, 2019; calls by dose curve; note: % is set by controls: 0 for no effect and ±100 for the full control effect; nearly all actives have a fitted effect of over 70% in size
Numbers without * were called inactive; i = inactive; ? = inconclusive; / = no result shown; [ ] = another dose, or the depositor's remark. Sampled rows, rich in hits. Any-hit rate of the full collection: about 10%. Unless noted, calls come from the whole dose curve; as a rule, active = well fitted curve in the direction sought with a large enough effect; inconclusive = small, poorly fitted or top-dose-only effect, or another doubt; inactive = no such curve, though single readings can be large; an effect the other way counts as inactive or inconclusive. Potency is the fitted concentration of half-maximal effect.

SMILES	GPT2 inh	3T3 cytotox	Luciferase inh	NPR1 antag	HEK293 tox	Npr1 antag conf	Npr2 selectivity	FLuc counter	GloSensor ctrl
COc1ccc(CN2CCOc3nc(-c4cccc(C(F)(F)F)c4)ncc3C2=O)cc1	-5%[88.5 µM]	?	i	32µM*	?	35µM*	35µM*	-6%[86.2 µM]	40µM*
Cc1ccc(-c2cc3c(=O)n(CCNC(=O)Cc4ccccc4Cl)ccn3n2)cc1C	-2%	-18%	i	-16%	?	/	/	/	/
COc1ccc(CN2CCc3nc(C(=O)NCc4ccncc4)oc3CC2)cc1	-9%[88.5 µM]	?	i	?	?	/	/	/	/
CCn1ccc(C(=O)N2CCC(N3C[C@H](O)C[C@H]3C(=O)NCCOC)CC2)n1	i	i	i	-2%	i	/	/	/	/
O=C(NCc1ccc2c(c1)OCO2)c1csc(N2CCN(c3ccc(F)cc3)CC2)n1	1%	?	i	10µM*	28µM*	8.6µM*	11µM*	-1%	9.7µM*
COCc1nc(-c2ccc(OC3CN(C(=O)NC(C)C)C3)cc2)no1	i	-22%	i	13µM*	?	24µM*	24µM*	-2%	24µM*
Fc1ccc(CN2CCOC[C@H]2c2ncc(-c3ccc(F)cc3)[nH]2)cc1	-6%[88.5 µM]	?	i	?	?	?	?	0%[86.2 µM]	?
Cc1ccc(OCC(=O)N2CCCC(c3nn(C)c(=O)n3C(C)C)C2)cc1 (stereo unspecified)	-11%	-28%	i	14µM*	?	24µM*	?	2%	24µM*
COc1ccc(OC)c(NC(=O)N2CCCN(C)c3ccccc32)c1	i	?	i	?	?	?	12µM*	0%	-2%
CN(C)C/C=C/C(=O)Nc1ccc(C(=O)Nc2cccc(Nc3ncc(Cl)c(-c4c[nH]c5ccccc45)n3)c2)cc1	4%	/	/	/	/	/	/	/	/
COC[C@@H]1CN(Cc2c(OC)cccc2OC)C[C@H]1c1ccncc1	i	?	i	6.3µM*	35µM*	15µM*	15µM*	0%	14µM*
COc1ccccc1-c1cccc(C(=O)N2CCC[C@H]2C(=O)NCc2ccc(F)cc2F)c1	0%	?	/	/	?	/	/	/	/
Cc1cnc(C2CCC2)n1CCNC(=O)c1nccn1C	i	i	i	-2%	5%	/	/	/	/
COc1ccc(C(=O)NC[C@H]2O[C@H](Cc3cc(-c4ccccc4)on3)CC[C@@H]2O)cc1	0%[88.5 µM]	?	i	-15%[70.6 µM]	-29%[172 µM]	/	/	/	/
O=C1c2ccccc2CN1C1CCN(Cc2ccc(C(F)(F)F)cc2)CC1	i	?	/	/	?	22µM*	24µM*	0%	19µM*
CC1=C[C@@H](CNC(=O)CCC(=O)O)[C@H](C(C)C)C[C@H]1Cc1nc2ccc(C)cc2[nH]1	i	-2%[174 µM]	i	7%[70.6 µM]	0%[172 µM]	/	/	/	/
CCN(Cc1ccccc1)C(=O)CCC1CCN(S(=O)(=O)c2ccccc2)CC1	1%	28µM*	i	-21%	?	?	-20%	-2%	-13%
O=C(Nc1ccc(-c2cccc(F)c2)cc1)C1CCCN(C(=O)c2ccncc2)C1 (stereo unspecified)	i	?	i	7.1µM*	14µM*	14µM*	15µM*	-15%	11µM*
O=C(C[C@@H]1CCNC[C@@H]1Cc1cc(CC2CCCCC2)on1)NCc1ccccc1	5%[88.5 µM]	32µM*	i	14µM*	?	20µM*	28µM*	5%[86.2 µM]	18µM*
CCc1nccn1CC(=O)NC(C)c1cnn(-c2ccccc2C)c1C (stereo unspecified)	-22%	?	i	11µM*	?	?	?	-2%	?
CN1CC[C@H]2CN(C(=O)C3(Cn4ccnc4)CC3)C[C@@]2(C(=O)O)C1	-7%	2%	i	0%	i	/	/	/	/
O=C(CCC1CCCN(S(=O)(=O)c2ccccc2)C1)N1CCN(c2ccccn2)CC1 (stereo unspecified)	i	?	i	?	45µM*	?	?	3%	?
Cc1n[nH]c(C)c1C(N)C(=O)N1CCN(c2ccc3nccn3n2)CC1 (stereo unspecified)	-13%	i	i	3%	-1%	/	/	/	/
O=C(Nc1ccccc1)c1cc2n(n1)CC(c1ccc(Br)cc1)OC2 (stereo unspecified)	i	?	i	18µM*	?	27µM*	?	-14%	?
Cc1ccsc1CN1CCCCCCNC(=O)CC1c1ccccc1 (stereo unspecified)	i	-25%	i	-13%	?	/	/	/	/
Cc1ccc(CN2CCc3nc(C(=O)Nc4ccc(Cl)cc4)oc3CC2)cc1	3%[88.5 µM]	?	i	14µM*	?	11µM*	9.9µM*	0%[86.2 µM]	14µM*
COc1ccc(C(=O)N2CCC3(CC2)CC(=O)Nc2ccccc2O3)cc1	?	-17%	i	13µM*	-26%	22µM*	22µM*	0%	22µM*
O=C(Nc1ccc(Oc2ccccc2)cc1)O[C@@H]1CO[C@H]2[C@@H]1OC[C@@H]2NS(=O)(=O)c1ccc(Cl)cc1	-2%	32µM*	i	?	35µM*	11µM*	12µM*	-13%	9.7µM*
O=C(NCc1ccccc1)c1nc2c(o1)CCN(Cc1ccc(F)cc1)CC2	4%[88.5 µM]	?	i	?	?	35µM*	35µM*	0%[86.2 µM]	35µM*

High-throughput results: PubChem, National Center for Advancing Translational Sciences (NCATS)
